{"source": "PubChem BioAssay (NCATS)", "note": "Records with an inconclusive call do not appear. Entries that show only a call come without a potency. Active and inactive are the calls of the source. Calls follow the shape of the dose curve; as a rule, active = well fitted cell-killing curve with a large enough effect; inconclusive = small, poorly fitted or top-dose-only effect; inactive = no such curve, though single readings can be large or run the other way. Potency is read from the fitted curve at half-maximal effect.", "data": [{"test": "qHTS of pediatric cancer cell lines to identify multiple opportunities for drug repurposing: Primary screen for SJ-GBM2 cells (AID 1347091)", "details": "SJ-GBM2 viability, CellTiter-Glo luminescence, 48 h; series mostly up to 46 µM", "method_in_brief": "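Viability measured as metabolically active cells via CellTiter-Glo luminescence following 48 hours of compound exposure, 11-point dilutions in confirmatory testing. 500-1,000 cells/well plated 5 hours before dosing; controls were DMSO and 2.3 µM bortezomib.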", "values": [{"compound": "OCCN1C[C@H](O)[C@@H](O)[C@H](O)[C@@H]1CO", "Potency": "inactive"}, {"compound": "COC(=O)[C@@H]1CC2=CC(=O)CC[C@]2(C)[C@@]23O[C@@H]2C[C@@]2(C)[C@H](CC[C@@]24CCC(=O)O4)[C@@H]13", "Potency": "inactive"}, {"compound": "CN[C@H](CC(C)C)C(=O)N[C@H]1C(=O)N[C@@H](CC(N)=O)C(=O)N[C@@H]2C(=O)N[C@H]3C(=O)N[C@H](C(=O)N[C@H](C(=O)O)c4cc(O)cc(O)c4-c4cc3ccc4O)[C@H](O)c3ccc(c(Cl)c3)Oc3cc2cc(c3O[C@@H]2O[C@H](CO)[C@@H](O)[C@H](O)[C@@H]2O[C@H]2C[C@](C)(N)[C@H](O)[C@H](C)O2)Oc2ccc(cc2Cl)[C@H]1O", "Potency": "inactive"}, {"compound": "Cc1cn([C@@H]2O[C@H](CO)[C@@H](O)[C@H]2F)c(=O)[nH]c1=O", "Potency": "inactive"}, {"compound": "Cc1ccccc1C(=O)Nc1ccc(C(=O)N2CCCC(O)c3cc(Cl)ccc32)c(C)c1", "note": "(centres undefined)", "Potency": "inactive"}, {"compound": "CNC(=O)Nc1ccc(-c2nc(N3CC4CCC(C3)O4)c3cnn(C4CCC5(CC4)OCCO5)c3n2)cc1", "Potency": "29.6 nM (active)"}, {"compound": "CN[C@H]1[C@@H](O)[C@@H]2O[C@@H]3O[C@H](C)CC(=O)[C@]3(O)O[C@@H]2[C@@H](NC)[C@H]1O", "Potency": "590 nM (active)"}, {"compound": "C=Cc1c(C)c2cc3nc(cc4[nH]c(cc5nc(cc1[nH]2)C(C)=C5CCC(=O)O)c(CCC(=O)OC)c4C)[C@@]1(C)C3=CC=C(C(=O)OC)[C@H]1C(=O)OC", "Potency": "590 nM (active)"}, {"compound": "CC(C)(O)CC[C@@H](O)[C@](C)(O)[C@H]1CC[C@@]2(O)C3=CC(=O)[C@@H]4C[C@@H](O)[C@@H](O)C[C@]4(C)[C@@H]3CC[C@]12C", "Potency": "inactive"}, {"compound": "CC(=O)C1=C(O)C=C2Oc3c(C(C)=O)c(O)c(C)c(O)c3C2(C)C1=O", "note": "(centres undefined)", "Potency": "2350 nM (active)"}, {"compound": "C=CC(=O)N1CCc2ccc(-n3c(=O)ccc4cnc5ccc(-c6cnn(C)c6)cc5c43)cc21", "Potency": "5900 nM (active)"}, {"compound": "CC(Cc1ccc(O)c(O)c1)(NN)C(=O)O", "note": "(centres undefined)", "Potency": "inactive"}, {"compound": "CCNC(=O)Nc1ccc(-c2nc3c(c(N4CCOC[C@H]4C)n2)CCN(C2COC2)C3)cc1", "Potency": "743 nM (active)"}, {"compound": "O=C(Nc1ccc(Oc2ccnc3[nH]ccc23)c(F)c1)c1cccn(-c2ccc(F)cc2)c1=O", "Potency": "16600 nM (active)"}]}, {"test": "qHTS of pediatric cancer cell lines to identify multiple opportunities for drug repurposing: Primary screen for A673 cells (AID 1347092); also: nearly all actives have a fitted effect of over 45% in size", "details": "A673 Ewing sarcoma viability, CellTiter-Glo ATP luminescence, 48 h; series mostly up to 46 µM", "method_in_brief": "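Cells are plated, rested 5 h, dosed by pintool, incubated 48 h, then lysed with CellTiter-Glo and read by luminescence. DMSO is the neutral control; bortezomib at 2.3 uM final is the positive control.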", "values": [{"compound": "CON=C(C(=O)N[C@@H]1C(=O)N2C(C(=O)O)=C(Cn3ccc(=N)n3CCO)CS[C@H]12)c1csc(N)n1", "Potency": "inactive"}, {"compound": "CCc1cc(C(C)=NOCc2ccc(C3CCCCC3)c(C(F)(F)F)c2)ccc1CN1CC(C(=O)O)C1", "Potency": "1480 nM (active)"}, {"compound": "COc1ccc([C@@H]2CNC(=O)C2)cc1OC1CCCC1", "Potency": "743 nM (active)"}, {"compound": "CC(=O)O[C@]1(C(C)=O)CC[C@H]2[C@@H]3C=C(C)C4=CC(=O)CC[C@]4(C)[C@@H]3CC[C@@]21C", "Potency": "2350 nM (active)"}, {"compound": "C=CC[C@@H]1C=C(C)C[C@H](C)C[C@H](OC)[C@H]2O[C@@](O)(C(=O)C(=O)N3CCCC[C@H]3C(=O)O[C@H](C(C)=C[C@@H]3CC[C@H](O)[C@H](OC)C3)[C@@H](C)[C@@H](O)CC1=O)[C@@H](C)C[C@@H]2OC", "Potency": "inactive"}, {"compound": "N#CC(=C(N)Sc1ccc(N)cc1)c1ccccc1C(F)(F)F", "Potency": "inactive"}, {"compound": "COc1cc(C)c(Sc2cnc(NC(=O)c3ccc(CNC(C)C(C)(C)C)cc3)s2)cc1C(=O)N1CCN(C(C)=O)CC1", "note": "(centres undefined)", "Potency": "2350 nM (active)"}, {"compound": "CC(=O)N[C@H]1[C@@H]([C@H](O)[C@H](O)CO)OC(C(=O)O)=C[C@@H]1N=C(N)N", "Potency": "inactive"}, {"compound": "C=C1C[C@@]2(O)O[C@@]3(C[C@H]2C(C)C)[C@H](C)CC[C@H]13", "Potency": "inactive"}, {"compound": "CS(=O)(=O)N1CCc2c(-c3cnc(N)nc3)nc(N3CCOCC3)nc21", "Potency": "935 nM (active)"}, {"compound": "O=C(O)c1ccc(Nc2ncc3c(n2)-c2ccc(Cl)cc2C(c2c(F)cccc2F)=NC3)cc1", "Potency": "4690 nM (active)"}, {"compound": "Cc1ccc2nc(NCCN)c3ncc(C)n3c2c1", "Potency": "1870 nM (active)"}, {"compound": "O=C(O)C=Cc1ccc(Cn2ccnc2)cc1", "Potency": "inactive"}, {"compound": "CC(=O)N1CCN(c2ccc(OCc3nn(C)c(C)c3-c3cccc4c(CCCOc5cccc6ccccc56)c(C(=O)O)n(Cc5cccnc5)c34)cc2)CC1", "Potency": "74.3 nM (active)"}, {"compound": "NC1=N[C@H]2[C@H](CS[C@H]2CCCCC(=O)O)N1", "Potency": "inactive"}, {"compound": "OCc1ccccc1O[C@@H]1O[C@H](CO)[C@H](O)[C@H](O)[C@H]1O", "Potency": "inactive"}, {"compound": "OCCN1C[C@H](O)[C@@H](O)[C@H](O)[C@@H]1CO", "Potency": "9350 nM (active)"}, {"compound": "COC(=O)[C@@H]1CC2=CC(=O)CC[C@]2(C)[C@@]23O[C@@H]2C[C@@]2(C)[C@H](CC[C@@]24CCC(=O)O4)[C@@H]13", "Potency": "inactive"}, {"compound": "CN[C@H](CC(C)C)C(=O)N[C@H]1C(=O)N[C@@H](CC(N)=O)C(=O)N[C@@H]2C(=O)N[C@H]3C(=O)N[C@H](C(=O)N[C@H](C(=O)O)c4cc(O)cc(O)c4-c4cc3ccc4O)[C@H](O)c3ccc(c(Cl)c3)Oc3cc2cc(c3O[C@@H]2O[C@H](CO)[C@@H](O)[C@H](O)[C@@H]2O[C@H]2C[C@](C)(N)[C@H](O)[C@H](C)O2)Oc2ccc(cc2Cl)[C@H]1O", "Potency": "inactive"}, {"compound": "Cc1cn([C@@H]2O[C@H](CO)[C@@H](O)[C@H]2F)c(=O)[nH]c1=O", "Potency": "inactive"}, {"compound": "Cc1ccccc1C(=O)Nc1ccc(C(=O)N2CCCC(O)c3cc(Cl)ccc32)c(C)c1", "note": "(centres undefined)", "Potency": "inactive"}, {"compound": "CNC(=O)Nc1ccc(-c2nc(N3CC4CCC(C3)O4)c3cnn(C4CCC5(CC4)OCCO5)c3n2)cc1", "Potency": "372 nM (active)"}, {"compound": "CN[C@H]1[C@@H](O)[C@@H]2O[C@@H]3O[C@H](C)CC(=O)[C@]3(O)O[C@@H]2[C@@H](NC)[C@H]1O", "Potency": "74.3 nM (active)"}, {"compound": "O=c1[nH]c(=O)n([C@H]2C[C@@H](O)[C@@H](CO)O2)cc1C=CBr", "Potency": "inactive"}, {"compound": "CCCCC(=O)O[C@]1(C(=O)CO)[C@@H](C)C[C@H]2[C@@H]3CCC4=CC(=O)C=C[C@]4(C)[C@@]3(F)[C@@H](O)C[C@@]21C", "Potency": "inactive"}, {"compound": "CC(=O)C1=C(O)C=C2Oc3c(C(C)=O)c(O)c(C)c(O)c3C2(C)C1=O", "note": "(centres undefined)", "Potency": "187 nM (active)"}, {"compound": "C=CC(=O)N1CCc2ccc(-n3c(=O)ccc4cnc5ccc(-c6cnn(C)c6)cc5c43)cc21", "Potency": "5900 nM (active)"}, {"compound": "CC1(C)O[C@@H]2C[C@H]3[C@@H]4CCC5=CC(=O)C=C[C@]5(C)[C@@H]4[C@@H](O)C[C@]3(C)[C@]2(C(=O)CO)O1", "Potency": "inactive"}, {"compound": "C[C@@H]1[C@H](C)CC[C@]2(C(=O)O)CC[C@]3(C)C(=CC[C@@H]4[C@@]5(C)C[C@@H](O)[C@H](O)[C@@](C)(CO)[C@H]5CC[C@]43C)[C@@H]12", "Potency": "inactive"}, {"compound": "CCCCCCCCCCCCc1ccc(S(=O)(=O)Nc2nncs2)cc1", "Potency": "inactive"}]}]}
